According to the supplement of paper PMC10849652:
The full data set covers some 7,900 targets. This sample favours those with a hit. About 0.6% of all pairs of compound and target were hits. Unmarked numbers belong to inactive results.

What was measured:
Experiment in all cases: log2 fold change, soluble protein after heating vs DMSO (PISA); higher = thermal stabilisation; K562 cells, 10 uM, 30 min; active = over 0.2 and 3.5 SD of the protein, either way, in both replicates (recomputed)
[1] = compound: CS(=O)(=O)c1ccc(-c2cnc(N)c(C(=O)Nc3ccccc3)n2)cc1
Summary of the method: (§1)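 Quantification of soluble protein used TMTpro 16plex LC-MS/MS, with channel sums equalised. Samples were the supernatant after 21,000xg for 90 min of pooled aliquots from K562 cells (2×10^6 cells/mL) treated with 10 μM compound for 30 min, heated for 3 min over 48°C-58°C, and extracted in PBS with 0.5% NP-40 at 4°C. Values, from duplicates, describe thermal stability against control samples on a log2 fold-change scale.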

[2] = compound: C[C@@H](Oc1cc(-c2cnn(C3CCNCC3)c2)cnc1N)c1c(Cl)ccc(F)c1Cl [crizotinib]
Summary of the method: as §1

[3] = compound: C[C@@H]1COCCN1C2=NC(=NC(=C2)C3(CC3)S(=O)(=O)C)C4=C5C=CNC5=CC=C4
Summary of the method: as §1

[4] = compound: C[C@H](C1=CC=C(C=C1)C(=O)NC2=C3C=CNC3=NC=C2)N
Summary of the method: as §1

[5] = compound: C[C@H](Nc1ncnc2nc[nH]c12)c1cc2cccc(Cl)c2c(=O)n1-c1ccccc1 [duvelisib]
Summary of the method: as §1

[6] = compound: Cc1cc(Nc2cc(CN3CCOCC3)c3nc(C)c(Cc4ccc(Cl)cc4F)n3n2)n[nH]1 [gandotinib]
Summary of the method: as §1

[7] = compound: Cc1cc(Nc2cc(N3CCN(C)CC3)nc(Sc3ccc(NC(=O)C4CC4)cc3)n2)n[nH]1 [tozasertib]
Summary of the method: as §1

[8] = compound: Cc1cc(SCc2sc(-c3ccc(C(F)(F)F)cc3)nc2C)ccc1OCC(=O)O
Summary of the method: as §1

[9] = compound: Cc1ccc(-n2nc(C(C)(C)C)cc2NC(=O)Nc2ccc(OCCN3CCOCC3)c3ccccc23)cc1 [doramapimod]
Summary of the method: as §1

[10] = compound: Cc1ccc(C(=O)N(CCCN)[C@@H](c2nc3cc(Cl)ccc3c(=O)n2Cc2ccccc2)C(C)C)cc1 [ispinesib]
Summary of the method: as §1

UniProt P49116, sequence (P49116 whole entry, looked up): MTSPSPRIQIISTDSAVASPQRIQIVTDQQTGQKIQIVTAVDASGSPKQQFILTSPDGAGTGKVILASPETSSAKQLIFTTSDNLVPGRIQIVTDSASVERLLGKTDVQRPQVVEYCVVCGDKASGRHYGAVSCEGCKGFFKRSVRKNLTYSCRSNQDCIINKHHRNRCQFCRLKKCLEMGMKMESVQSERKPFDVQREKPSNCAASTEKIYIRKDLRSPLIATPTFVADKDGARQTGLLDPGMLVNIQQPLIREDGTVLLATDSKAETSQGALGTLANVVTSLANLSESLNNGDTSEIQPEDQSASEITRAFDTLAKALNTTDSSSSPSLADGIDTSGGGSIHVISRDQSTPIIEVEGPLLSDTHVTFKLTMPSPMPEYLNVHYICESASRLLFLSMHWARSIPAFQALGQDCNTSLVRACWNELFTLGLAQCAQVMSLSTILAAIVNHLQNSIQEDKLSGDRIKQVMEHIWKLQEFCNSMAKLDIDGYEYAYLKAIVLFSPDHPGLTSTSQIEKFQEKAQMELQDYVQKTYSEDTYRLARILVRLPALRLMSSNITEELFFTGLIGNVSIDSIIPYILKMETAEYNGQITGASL
UniProt P57740, sequence (P57740 whole entry, looked up): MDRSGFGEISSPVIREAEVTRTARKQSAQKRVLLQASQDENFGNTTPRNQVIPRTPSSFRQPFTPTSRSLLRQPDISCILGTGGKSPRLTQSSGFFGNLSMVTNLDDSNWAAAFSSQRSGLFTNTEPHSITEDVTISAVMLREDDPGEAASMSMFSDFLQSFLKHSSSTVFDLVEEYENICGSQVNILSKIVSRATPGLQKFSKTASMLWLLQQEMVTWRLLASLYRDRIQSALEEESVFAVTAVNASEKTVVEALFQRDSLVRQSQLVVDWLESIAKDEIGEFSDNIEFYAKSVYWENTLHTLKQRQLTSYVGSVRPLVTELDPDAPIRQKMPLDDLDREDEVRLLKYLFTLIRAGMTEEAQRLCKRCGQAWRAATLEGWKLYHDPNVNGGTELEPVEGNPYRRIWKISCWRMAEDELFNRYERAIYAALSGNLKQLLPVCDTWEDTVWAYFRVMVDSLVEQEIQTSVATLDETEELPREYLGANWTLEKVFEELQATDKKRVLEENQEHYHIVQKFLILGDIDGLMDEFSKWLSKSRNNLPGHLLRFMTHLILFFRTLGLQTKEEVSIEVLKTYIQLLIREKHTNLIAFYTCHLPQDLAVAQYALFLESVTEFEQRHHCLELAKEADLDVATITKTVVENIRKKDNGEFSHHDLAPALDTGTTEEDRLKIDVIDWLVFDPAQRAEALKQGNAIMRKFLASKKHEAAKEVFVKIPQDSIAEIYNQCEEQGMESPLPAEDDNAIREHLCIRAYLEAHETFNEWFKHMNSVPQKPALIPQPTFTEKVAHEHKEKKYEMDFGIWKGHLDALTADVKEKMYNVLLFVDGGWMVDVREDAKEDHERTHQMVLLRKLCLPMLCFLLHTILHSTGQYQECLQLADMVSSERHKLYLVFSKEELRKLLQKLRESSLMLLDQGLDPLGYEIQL
UniProt P15531, sequence (P15531 whole entry, looked up): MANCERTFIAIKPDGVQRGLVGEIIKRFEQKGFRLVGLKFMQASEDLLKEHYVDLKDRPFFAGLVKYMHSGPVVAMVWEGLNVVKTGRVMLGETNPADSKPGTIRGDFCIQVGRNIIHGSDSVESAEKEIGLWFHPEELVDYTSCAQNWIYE
UniProt Q8TEM1, sequence (Q8TEM1 whole entry, looked up): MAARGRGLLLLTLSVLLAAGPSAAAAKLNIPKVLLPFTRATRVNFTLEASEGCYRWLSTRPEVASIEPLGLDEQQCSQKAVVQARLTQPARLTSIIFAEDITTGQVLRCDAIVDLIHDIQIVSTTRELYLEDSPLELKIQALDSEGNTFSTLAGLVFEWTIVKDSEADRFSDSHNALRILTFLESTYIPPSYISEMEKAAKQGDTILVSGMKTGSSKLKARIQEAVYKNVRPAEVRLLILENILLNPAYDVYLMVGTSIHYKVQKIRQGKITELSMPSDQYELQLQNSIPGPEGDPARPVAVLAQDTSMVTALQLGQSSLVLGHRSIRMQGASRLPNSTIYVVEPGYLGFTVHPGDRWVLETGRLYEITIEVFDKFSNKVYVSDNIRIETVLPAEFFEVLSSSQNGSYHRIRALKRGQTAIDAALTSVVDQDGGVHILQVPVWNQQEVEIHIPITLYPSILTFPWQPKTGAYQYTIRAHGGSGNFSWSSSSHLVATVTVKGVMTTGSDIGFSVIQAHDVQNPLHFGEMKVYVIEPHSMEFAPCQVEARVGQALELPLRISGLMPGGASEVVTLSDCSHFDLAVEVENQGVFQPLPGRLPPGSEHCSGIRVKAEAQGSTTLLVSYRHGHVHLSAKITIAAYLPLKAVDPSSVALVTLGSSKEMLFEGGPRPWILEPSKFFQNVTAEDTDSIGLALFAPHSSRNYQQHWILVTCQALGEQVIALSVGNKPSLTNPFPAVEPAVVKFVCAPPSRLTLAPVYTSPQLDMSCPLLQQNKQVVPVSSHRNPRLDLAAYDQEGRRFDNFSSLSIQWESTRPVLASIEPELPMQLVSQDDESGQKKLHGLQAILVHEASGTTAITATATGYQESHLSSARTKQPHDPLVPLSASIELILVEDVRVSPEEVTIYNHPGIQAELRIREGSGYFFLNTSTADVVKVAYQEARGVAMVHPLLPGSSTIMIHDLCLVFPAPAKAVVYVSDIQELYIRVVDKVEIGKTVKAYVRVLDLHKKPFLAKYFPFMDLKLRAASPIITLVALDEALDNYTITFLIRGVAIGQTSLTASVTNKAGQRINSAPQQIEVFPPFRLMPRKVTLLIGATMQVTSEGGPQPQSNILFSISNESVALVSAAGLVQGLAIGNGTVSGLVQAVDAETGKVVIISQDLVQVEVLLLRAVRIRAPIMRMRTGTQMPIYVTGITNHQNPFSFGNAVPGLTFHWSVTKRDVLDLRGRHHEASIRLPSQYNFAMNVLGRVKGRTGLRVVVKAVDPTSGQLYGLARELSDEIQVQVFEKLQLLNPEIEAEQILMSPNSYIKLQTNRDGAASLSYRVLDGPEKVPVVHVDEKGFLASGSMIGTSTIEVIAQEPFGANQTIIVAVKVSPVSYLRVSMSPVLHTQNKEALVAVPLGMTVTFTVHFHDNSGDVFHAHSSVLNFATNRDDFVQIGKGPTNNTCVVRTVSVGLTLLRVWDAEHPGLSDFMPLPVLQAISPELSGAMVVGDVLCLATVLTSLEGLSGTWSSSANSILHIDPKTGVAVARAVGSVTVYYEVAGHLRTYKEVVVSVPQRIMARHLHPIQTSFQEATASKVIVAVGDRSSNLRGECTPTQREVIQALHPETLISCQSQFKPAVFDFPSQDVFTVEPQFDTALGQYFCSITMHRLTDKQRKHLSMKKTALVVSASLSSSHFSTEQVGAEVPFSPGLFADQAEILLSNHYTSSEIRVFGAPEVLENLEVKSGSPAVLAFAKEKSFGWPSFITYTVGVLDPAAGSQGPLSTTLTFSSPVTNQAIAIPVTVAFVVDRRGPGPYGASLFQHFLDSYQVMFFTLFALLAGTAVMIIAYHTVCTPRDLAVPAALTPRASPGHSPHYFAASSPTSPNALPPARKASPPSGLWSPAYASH
UniProt P49914, sequence (P49914 whole entry, looked up): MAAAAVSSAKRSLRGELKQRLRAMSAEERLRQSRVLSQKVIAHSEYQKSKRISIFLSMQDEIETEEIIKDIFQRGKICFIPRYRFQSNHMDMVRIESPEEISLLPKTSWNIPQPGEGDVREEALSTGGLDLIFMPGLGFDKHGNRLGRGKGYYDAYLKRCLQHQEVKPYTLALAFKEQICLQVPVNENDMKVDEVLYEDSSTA
UniProt P04181, sequence (P04181 whole entry, looked up): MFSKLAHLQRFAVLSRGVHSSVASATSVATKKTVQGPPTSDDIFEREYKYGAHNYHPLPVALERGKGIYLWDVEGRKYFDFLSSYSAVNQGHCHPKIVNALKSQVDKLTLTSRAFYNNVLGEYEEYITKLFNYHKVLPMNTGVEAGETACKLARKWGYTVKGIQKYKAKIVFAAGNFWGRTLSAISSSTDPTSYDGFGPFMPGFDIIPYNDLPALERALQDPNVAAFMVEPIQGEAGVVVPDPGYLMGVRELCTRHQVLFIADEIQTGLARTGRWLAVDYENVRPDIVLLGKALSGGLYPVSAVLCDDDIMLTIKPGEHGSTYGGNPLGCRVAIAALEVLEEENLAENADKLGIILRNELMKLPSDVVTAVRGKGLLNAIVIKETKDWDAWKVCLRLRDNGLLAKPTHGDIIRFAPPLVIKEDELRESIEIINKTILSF
UniProt Q92692, sequence (Q92692 whole entry, looked up): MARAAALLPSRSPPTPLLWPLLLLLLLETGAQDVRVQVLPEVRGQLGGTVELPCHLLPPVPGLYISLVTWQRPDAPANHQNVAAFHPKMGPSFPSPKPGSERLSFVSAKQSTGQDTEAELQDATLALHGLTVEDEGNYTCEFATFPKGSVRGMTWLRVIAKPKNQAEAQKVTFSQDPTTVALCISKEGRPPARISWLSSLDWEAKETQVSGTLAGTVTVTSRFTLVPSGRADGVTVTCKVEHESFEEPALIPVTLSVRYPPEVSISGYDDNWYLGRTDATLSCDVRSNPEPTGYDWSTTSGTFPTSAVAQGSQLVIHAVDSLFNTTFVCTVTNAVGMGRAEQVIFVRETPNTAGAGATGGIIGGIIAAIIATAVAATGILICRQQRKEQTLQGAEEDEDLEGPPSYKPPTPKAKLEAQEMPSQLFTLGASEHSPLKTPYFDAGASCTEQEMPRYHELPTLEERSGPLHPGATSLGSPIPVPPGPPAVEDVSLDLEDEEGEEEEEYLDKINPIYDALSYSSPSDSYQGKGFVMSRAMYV
UniProt O95182, sequence (O95182 whole entry, looked up): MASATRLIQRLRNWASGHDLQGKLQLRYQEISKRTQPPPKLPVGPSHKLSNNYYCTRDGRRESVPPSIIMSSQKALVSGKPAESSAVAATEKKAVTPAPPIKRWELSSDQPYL

Target	log2 fold change [1]	log2 fold change [2]	log2 fold change [3]	log2 fold change [4]	log2 fold change [5]	log2 fold change [6]	log2 fold change [7]	log2 fold change [8]	log2 fold change [9]	log2 fold change [10]
NDUFA7 (UniProt O95182)	-0.004	-0.103	0.02	0.039	0.012	-0.12	-0.101	0.07	-0.041	-0.118
MSH6 (UniProt P52701)	0.075	-0.427	0.152	-0.018	0.009	-0.196	0.099	0.185	-0.053	-0.087
MORC3 (UniProt Q14149)	0.058	0.052	0.197	-0.106	0.106	-0.017	0.185	0.122	-0.067	0.041
NR2C2 isoform 2 (UniProt P49116)	0.016	0.063	0.054	-0.076	0.066	-0.047	0.081	0.022	0.011	0.009
MRPS35 (UniProt P82673)	0.004	-0.043	0.016	0.166	0.016	-0.039	0.032	0.101	0.005	-0.277 (active)
NECTIN2 (UniProt Q92692)	0.004	0.121	0.082	-0.148	0.062	-0.036	-0.048	-0.038	0.015	0.113
MTHFS (UniProt P49914)	0.103	-0.026	0.117	-0.098	-0.023	-0.021	0	0.037	0.013	0.046
NFYC (UniProt Q13952)	0.022	0.013	0.054	0.005	0.086	0.002	0.022	0.027	0.001	0.089
NUP210 (UniProt Q8TEM1)	-0.039	-0.235 (active)	0.005	-0.006	-0.002	-0.083	-0.054	0.047	0.002	-0.351 (active)
NME1 isoform 2 (UniProt P15531)	0.013	0.012	0.161	0.01	0.38	-0.144	-0.07	0.195	-0.015	0
MT-ATP6 (UniProt P00846)	0.041	0.355	0.225	0.135	0.153	0.143	0.045	-0.081	-0.038	0.076
OAT (UniProt P04181)	-0.003	-0.123	0.053	-0.083	0.032	-0.03	-0.102	0.018	0.037	-0.233 (active)
NUP107 (UniProt P57740)	0.101	-0.067	-0.083	-0.062	0.031	-0.229	0.028	0.093	0.11	-0.018
OXSM (UniProt Q9NWU1)	0.016	0.053	0.036	-0.07	-0.024	-0.054	0.011	-0.002	-0.055	0.077
MRPS12 (UniProt O15235)	0.046	-0.075	0.015	0.311	-0.058	0.063	0.011	0.022	0.003	-0.65 (active)
